# Inconclusive results are not listed. Unmarked numbers belong to inactive results. Calls come from the whole dose curve; as a rule, active = well fitted cell-killing curve with a large enough effect in the repeat runs; inconclusive = weak or mixed curves; inactive = flat fitted curve, though single readings scatter.
# Experiment: qHTS RealTime-Glo MT Cell Viability Assay in HepG2 cells - 16 hour (AID 1224885); note: nearly all actives have a fitted effect of over 50% in size
# Conditions: RealTime-Glo luminescence; series mostly up to 76.8 µM; activity change, negative = cytotoxic: at the top concentration
# Method in brief: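 Tox21 10K library screened in qHTS format on HepG2 cells carrying RealTime-Glo reagents. Compounds were added after a 5 h preincubation, and the luminescent signal from continuous culture was measured repeatedly during 40 h treatment.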
# % is set by controls: 0 for no effect and ±100 for the full control effect.
row,Compound,"activity change, negative = cytotoxic"
1,CCN(CCCCOC(=O)c1ccc(OC)c(OC)c1)C(C)Cc1ccc(OC)cc1 (stereo unspecified),-12.3% [at 35.3 µM]
2,O=Cc1ccc(Cl)c([N+](=O)[O-])c1,-3.73%
3,Cc1ccc(NC(=O)c2ccc(CN3CCN(C)CC3)cc2)cc1Nc1nccc(-c2cccnc2)n1,-17.1% [at 35.3 µM]
4,CCn1nc(Cc2ccccc2)cc1C1CCN(C[C@H]2C[C@H](N(C)[C@@H](C(=O)O)C(C)C)C[C@@H]2c2cccc(F)c2)CC1,-8.33%
5,c1ccc(CCNc2nc(-c3ccccc3)cs2)cc1,-19.3% [at 35.3 µM]
6,O=C(N[C@@H](Cc1ccccc1)[C@@H](O)C(=O)N1C[C@@H](O)[C@@H](O)C1)c1cc2cc(Cl)ccc2[nH]1,-9.22%
7,CC(C)(C)c1ccc(CCC=O)cc1,-3.03%
8,CC(C)(Cc1c[nH]c2ccccc12)NCC(O)COc1ccccc1C#N (stereo unspecified),-15% [at 35.3 µM]
9,O=C(c1ccc(Cl)cc1)c1ccc(Cl)cc1,-1.54%
10,O=C1c2ccccc2C(=O)C1c1ccc2ccccc2n1,-15.5% [at 35.3 µM]
11,c1ccc(CN(Cc2ccccc2)Cc2ccccc2)cc1,-12.7%
12,CC(C)=CCC/C(C)=C/C=N/O,0.256%
13,Cc1c(N=C=O)cccc1N=C=O,1.74%
14,CCCN(C1CCN(C(=O)C2CCNCC2)CC1)[C@@H]1CCc2ccc(OC)cc2C1,-5.81%
15,C=C[Si]1(C)O[Si](C)(C=C)O[Si](C)(C=C)O[Si](C)(C=C)O1 (stereo unspecified),3.46%
16,CCOC(C)OCC,-0.672%
